# Sfp PPTase inh: qHTS Assay for Inhibitors of Bacillus subtilis Sfp phosphopantetheinyl transferase (PPTase) | AID 1490, 2009 | Biochemical Sfp PPTase activity, qHTS | 4'-phosphopantetheinyl transferase ffp (Bacillus subtilis), Q9F4F7 | hit rate 3.5% among 310,000 | Potency, µM, for the others: largest response in the series, negative = inhibition, usual class: inhibitors;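 also: the enzyme is Sfp with the accession as filed and its product quenches rhodamine fluorescence; 0% = enzyme reaction without inhibitor and -100% = no enzyme wells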
#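 Fluorescence-quenching assay: 15 nM Sfp-PPTase preincubated 15 min at room temperature with compound, then 5 uM rhodamine-CoA and 12.5 uM BHQ-2-labelled YbbR peptide added. Fluorescence (ex 525/em 598 nm) read at start and after 30 min; difference gives rate.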
# RORg inh: qHTS for inhibitors of ROR gamma transcriptional activity | Drosophila S2 Gal4-RORgamma UAS-luciferase reporter, 20 h | Potency, µM (top dose mostly 53.6 µM), for inactives: top-dose activity change, negative = inhibition, hits mostly inhibitors | hit rate 5.4% among 310,000 | AID 2551, 2010; also: % is scaled to controls: 0 for no effect and ±100 for the full control effect; nearly all actives have a fitted effect of over 60% in size
# Target sequence (P51450 whole entry, looked up, the tested form may be a part): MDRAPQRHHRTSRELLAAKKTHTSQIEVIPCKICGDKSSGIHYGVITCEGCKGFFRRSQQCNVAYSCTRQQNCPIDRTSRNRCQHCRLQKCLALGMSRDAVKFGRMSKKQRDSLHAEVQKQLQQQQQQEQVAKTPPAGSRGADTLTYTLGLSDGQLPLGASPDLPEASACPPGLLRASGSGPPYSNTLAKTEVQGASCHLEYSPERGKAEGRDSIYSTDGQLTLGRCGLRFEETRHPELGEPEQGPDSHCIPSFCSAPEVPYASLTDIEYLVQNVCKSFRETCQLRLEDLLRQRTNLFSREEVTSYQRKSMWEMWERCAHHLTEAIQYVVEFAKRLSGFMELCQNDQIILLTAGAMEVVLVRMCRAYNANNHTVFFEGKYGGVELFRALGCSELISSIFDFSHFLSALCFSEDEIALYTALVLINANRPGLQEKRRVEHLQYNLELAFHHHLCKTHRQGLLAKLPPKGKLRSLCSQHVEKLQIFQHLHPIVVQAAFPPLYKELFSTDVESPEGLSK
#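 ROR gamma transcriptional activity was tracked as Gal4-UAS luciferase output in stably transfected Drosophila Schneider cells, with compound added 1 hr before 700 uM copper sulfate induction and a 20 hr ambient-temperature incubation.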
# ClpP mod: qHTS Assay for Activators of ClpP; Potency, µM (top dose mostly 57.5 µM), for the others: at the top dose activity change, negative = active; purified B. subtilis ClpP, FRET peptide cleavage, 20 min; AID 651965, 2013; hit rate 1.9% among 340,000; active = well fitted falling curve with a large enough effect; inconclusive = small, poorly fitted or top-dose-only effect; inactive = no such curve, though single readings can be large or run the other way; also: the source files actives as falling curves though it sought activators and does not explain the sign; nearly all actives have a fitted effect of over 65% in size
# Target sequence (P80244 whole entry, looked up): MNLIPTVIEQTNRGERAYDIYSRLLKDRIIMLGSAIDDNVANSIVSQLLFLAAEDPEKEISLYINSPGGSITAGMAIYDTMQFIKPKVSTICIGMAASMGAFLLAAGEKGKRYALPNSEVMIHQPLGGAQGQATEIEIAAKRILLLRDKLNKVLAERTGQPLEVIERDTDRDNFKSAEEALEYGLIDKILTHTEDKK
#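 Buffer: 100 mM Tris/HCl pH8, 100 mM KCl, 0.05% low protease BSA, 2.5% glycerol, 0.01% Tween-20. ClpP 10 microg/mL final; 20 min RT; delta FRET normalized to ADEP and DMSO controls.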
# PINK1 expr mod: A Quantitative High throughput Screen to Identify Chemical Modulators of PINK1 Expression; hit rate 0.2% among 410,000; PINK1 immunofluorescence, high-content cytometry, 24 h; AID 624263, 2012; Potency, µM (top dose mostly 76.6 µM), without a hit: at the highest dose activation (PINK1 increase), most hits filed as activators; active = well fitted activation curve with a large enough effect; inconclusive = small, poorly fitted or top-dose-only effect; cell line not stated here; also: % of control where 0% means no effect; nearly all actives have a fitted effect of over 65% in size
#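 Decision-based qHTS: stable cells, 24 h exposure to five compound concentrations, CCCP as control. Fixed cells stained for PINK1 plus nuclear, mitochondrial and cell markers, cytometer read.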
# VP16 counter: VP16 counterscreen qHTS for inhibitors of ROR gamma transcriptional activity. Potency, µM (top dose mostly 53.6 µM), inactives show at the highest dose activity, negative = inhibition, actives largely listed as inhibitors. Drosophila S2 Gal4-VP16 UAS-luciferase, luminescence, 20 h. hit rate 3.5% among 310,000;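 also: Gal4-VP16 expression switched on by copper sulfate through the metallothionein promoter; % is scaled to controls: 0 for no effect and ±100 for the full control effect; nearly all actives have a fitted effect of over 50% in size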
# Epigenetic derep: Quantitative High-Throughput Screen for Regulators of Epigenetic Control; Potency, µM (titrated, usually from 53.9 µM), without a hit: at the top dose GFP activation, hits mostly activators; hit rate 0.2% among 280,000; murine LDR cells, GFP reporter derepression, 30 h; also: % of control where 0% means no effect; nearly all actives have a fitted effect of over 60% in size
#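 Murine LDR cells bearing a silenced CMV-driven GFP reporter were exposed to compound for 30 h at 37 C. After PBS washes, GFP-positive cells (20-120 um objects) counted by laser-scanning microplate cytometry.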
# * = called active by the depositor; u = inconclusive; x = not tested or not shown; [ ] = remark or other dose. Most compounds without a hit are left out; they make up all but 8.1% or so of the library. Unless noted, calls follow the shape of the dose curve; as a rule, active = well fitted curve in the direction sought with a large enough effect; inconclusive = small, poorly fitted or top-dose-only effect, or another doubt; inactive = no such curve, though single readings can be large; an effect the other way counts as inactive or inconclusive. Potency is read from the fitted curve at half-maximal effect.
SMILES,Sfp PPTase inh,RORg inh,ClpP mod,PINK1 expr mod,VP16 counter,Epigenetic derep
COc1ccc(N(CC(=O)NCCc2cccc(C)c2)S(=O)(=O)c2c(C)nn(C)c2C)cc1,x,x,0%,1%,x,0%
Cc1cc(C)c2c(CC(=O)Nc3ccc(S(=O)(=O)Nc4ncccn4)cc3)coc2c1,x,x,0%,-1%,x,-2%
O=C(N/N=C/c1ccc(Cl)cc1Cl)c1cccc(F)c1,20µM*,11µM*,-3%,3%[38.3 µM],u,-2%
Cc1cc(C(=O)NC2CCCc3c2cnn3-c2cccc(C)c2C)n(C)n1 (stereo not drawn),11%,u,0%,3%,2.2µM*,x
O=C(Nc1cc([N+](=O)[O-])c2[nH]c(=O)c3ccccc3c2c1)C(F)(F)F,x,x,32µM*,-5%,x,x
COc1cc(/C=N/NC(=O)CSc2cc(C)c(Br)cc2C)ccc1O,u,21%,-6%,1%,-11%,-1%
COc1ccc(Br)cc1/C=C/c1ccc2cccc(O)c2n1,13%,4.5µM*,x,u,u,x
Cc1ccc(CNC(=O)CCCCCn2c(=O)c3sccc3n(CC(=O)N(C)c3ccccc3)c2=O)cc1,x,x,0%,0%,x,-1%
O=C(Nc1ccc(NC(=O)c2sc3ccccc3c2Cl)cc1Cl)c1ccco1,-18%,10µM*,-9%,u,u,u
O=C(N/N=C/c1cccnc1)c1cc(O)c(O)c(O)c1,40µM*,-8%,x,0%,-8%,x
Cc1ccccc1CSc1nnc(-c2ccco2)n1Cc1ccco1,-11%,42%,0%,2%[38.3 µM],u,-1%
Cc1nn(C)c(C(=O)NC(=S)Nc2ccc([N+](=O)[O-])cc2)c1Cl,32µM*,x,0%,u,x,x
COc1ccc2cc1Oc1ccc(cc1)CC1c3c(cc(OC)c4c3Oc3cc5c(cc3O4)CCNC5C2)CCN1C (stereo not drawn),u,4.5µM*,-3%,-1%,7.1µM*,1%
Cc1cc2oc(=O)c3c(c2cc1OCc1nn[nH]n1)CCCC3,21%,8%,25µM*,2%[38.3 µM],-10%,-1%
CCn1cc(Cl)c(C(=O)N2N=C(c3ccc4ccccc4c3)CC2c2ccccc2O)n1 (stereo not drawn),-9%,u,-6%,1%,16µM*,0%
CCC12CN3CC(CC)(CN(C1)C3c1cccc(OC)c1O)C2=O (stereo not drawn),x,x,1%,-1%,x,-1%
COc1cc(=O)n2c(c1C(=O)N(C)Cc1nonc1C)CCN(CC1CC=CCC1)CC2 (stereo not drawn),x,x,x,-1%,x,x
Cc1cccc(NC(=S)NC2CC3CCCC(C2)N3CC(C)C)c1C (stereo not drawn),1%,-24%,0%,-2%,-3%,-1%
Cc1ccc2c(c1)c(=O)c(S(=O)(=O)c1ccc(F)cc1)cn2CC(=O)Nc1ccc2c(c1)OCO2,x,x,-6%,0%,x,-2%
O=C(CCSCCC(=O)NN=Cc1ccccc1O)NN=Cc1ccccc1O,x,x,-11%,5%,x,x
Cc1nn(-c2ccccc2)c2c1cc1c(=O)[nH]c(=O)nc-1n2-c1cccc(Cl)c1,x,x,4%,1%,x,-1%
O=C(CSc1nccc(=O)[nH]1)c1c[nH]c2ccccc12,9%,21%,0%,-1%,0%,2%
O=C(CSc1nnc(-c2ccccc2F)n1C1CCCCC1)Nc1cc(C(=O)O)ccc1Cl,x,x,0%,-1%,x,x
Cc1ccc(NS(=O)(=O)c2ccc3c(c2)N(C)C(=O)CC(=O)N3C)cc1Cl,x,x,-4%,3%,x,-3%
CCC(=O)N1CCc2cc(CNC(=O)Nc3ccc(OC)cc3OC)ccc21,x,x,-6%,1%,x,0%
SMILES,Sfp PPTase inh,RORg inh,ClpP mod,PINK1 expr mod,VP16 counter,Epigenetic derep
CCCCC1=NN(C(=O)c2cccnc2)C(O)(C(F)(F)F)C1 (stereo not drawn),19%,10µM*,-2%,-1%,u,-2%
COCCCn1cnc2c(c1=O)c1nc3ccccc3nc1n2-c1ccccc1,8%,6%,u,1%,-6%,-2%
CC1CCN(C(=O)Cn2nnc(-c3cccs3)n2)CC1,7%,-18%,0%,2%,12%,3%
Cc1ccc(-c2nc3ccccc3nc2NN)cc1,14µM*,-39%,u,-2%,-6%,-2%
Cn1c(=O)c2c(-c3ccc(Br)cc3)n(CCc3ccccc3)cc2n(C)c1=O,x,x,4%,-1%,x,-3%
CCOc1ccccc1NC(=O)C(NCCN(C)C)c1ccccc1 (stereo not drawn),79µM*,-7%,x,1%,-6%,0%
C=CCNC(=S)NN=C1CCCCCCC1,6%,0.35µM*,0%,1%,4.5µM*,1%
Cc1cc(/C=C2/C(=N)N3C(c4ccccc4)=CSC3=NC2=O)c(C)n1-c1ccc(Cl)cc1,x,x,x,0%,x,x
CCOC(=O)c1c(C)[nH]c(C)c1S(=O)(=O)N1CCC(C(=O)NCc2cccc(OC)c2)CC1,x,x,0%,0%,x,-2%
C=CCCCCCCC=C,x,4%,x,x,-5%,x
CC(C)=N/N=C1/NC(=O)C(CC(=O)Nc2cc(Cl)ccc2C)S1 (stereo not drawn),13%,11µM*,-2%,1%,u,0%
Cc1ccc(NC(=S)NC(NC(=O)C(C)(C)C)C(Cl)(Cl)Cl)c(C)c1 (stereo not drawn),20%,13µM*,-18%,3%,-25%,0%
CC1=NN(C(=O)c2cc(C)nn2C)C(O)(C(F)(F)F)C1 (stereo not drawn),8%,11µM*,-3%,1%,u,5%
O=C(NC(=S)N1CCc2ccccc21)c1ccc(Br)o1,14%,0.25µM*,x,0%,0.32µM*,0%
CCC[C@@H]1CC2=CC(=O)CC[C@]2(C)[C@H]2CC[C@@]3(C)[C@@H](CC[C@@]34CCC(=O)O4)[C@H]12,u,2%,x,x,-2%,x
Oc1ccc(-c2cc(-c3ccc(O)cc3)nc(-c3ccccc3)n2)cc1,6%,-15%,x,8%,-6%,x

# Compound activity (PubChem BioAssay)
